# From PubChem BioAssay (Tox21)
# Results filed as inconclusive are left out. Activity calls are given as the source filed them. Calls follow the shape of the dose curve; as a rule, active = well fitted activation curve with a large enough effect in the repeat runs; inconclusive = weak or mixed curves; inactive = no such curve, though single readings can be large or run the other way.
# Target: Nuclear receptor subfamily 1 group I member 2 (Rattus norvegicus) (UniProt Q9R1A7)
# Assay: Rat pregnane X receptor (rPXR) activation by small molecules, qHTS assay (AID 1346983); also: nearly all actives have a fitted effect of over 20% in size
# Conditions: rPXR luciferase reporter cells, One-Glo luminescence, 24 h; max activation: active compounds read high
# From the text: National Center for Advancing Translational Sciences [NCATS] NIH Chemical Genomics Center [NCGC] U.S. Environmental Protection Agency [EPA] National Institutes of Environmental Health Sciences [NIEHS] National Toxicology Program [NTP] Assay overview: The Pregnane X receptor (PXR), a ligand activated nuclear receptor plays a critical role in the regulation of genes involved in drug metabolism and transporters. PXR binds xenobiotics and when compounds interact with PXR produces enhanced expression of CYP3A genes. In humans PXR activation and CYP3A4 induction can be problematic due to their interactions with co-medicated drugs and decrease their efficacy or increase their own metabolism. However, there are known species-specific differences with regard to PXR activation that should be taken into account when animal PXR data are extrapolated to humans. A cell based rat PXR (rPXR) assay (developed by Puracyp, Inc., CA) was used to assess the activation of rPXR.
# Assay Protocol Summary: rPXR cells were dispensed at 2,000 per well in 5uL of assay medium into white, solid-bottom 1536-well plates using a Multidrop Combi dispenser (Thermo Scientific). The assay plates were incubated at 37 C for 5hr before transferring 23 nL of test compounds dissolved in DMSO and positive control via Pintool station (Wako). The assay plates were incubated at 37 C for 24 hr. Then 5ul One-Glo assay reagent (Promega) was added to each plate by a Flying Reagent Dispenser (FRD, Aurora Discovery) and following 30 min incubation at room temperature, luciferase activity was quantified on a ViewLux plate reader (Perkin Elmer).
# % is scaled to controls: 0 for no effect and ±100 for the full control effect; potency is read from the fitted curve at half-maximal effect.
# Nuclear receptor subfamily 1 group I member 2 (Rattus norvegicus), sequence (Q9R1A7 whole entry, looked up): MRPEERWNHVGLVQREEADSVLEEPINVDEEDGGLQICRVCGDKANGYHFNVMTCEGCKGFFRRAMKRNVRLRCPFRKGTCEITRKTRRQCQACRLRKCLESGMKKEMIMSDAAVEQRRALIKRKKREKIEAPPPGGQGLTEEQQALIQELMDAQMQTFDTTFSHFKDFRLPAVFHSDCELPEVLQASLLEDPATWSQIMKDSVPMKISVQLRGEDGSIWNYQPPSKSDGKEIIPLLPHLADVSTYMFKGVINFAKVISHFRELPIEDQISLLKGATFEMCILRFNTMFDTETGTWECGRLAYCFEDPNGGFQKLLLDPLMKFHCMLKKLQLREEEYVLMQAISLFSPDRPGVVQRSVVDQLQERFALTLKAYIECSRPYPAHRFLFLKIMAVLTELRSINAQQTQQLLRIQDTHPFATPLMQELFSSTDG
Compound,max activation,Potency
CC(C)(C)c1ccc(C(=O)CCCN2CCC(OC(c3ccccc3)c3ccccc3)CC2)cc1,-2.11% (inactive),
CCN(CC)CCNC(=O)c1c(C)[nH]c(/C=C2\C(=O)Nc3ccc(F)cc32)c1C,-11.9% (inactive),
Clc1ccc2nsnc2c1NC1=NCCN1,-3.32% (inactive),
CCN1/C(=C/C=C/c2sc3ccccc3[n+]2CC)Sc2ccccc21,-26.5% (inactive),
C[C@H]1[C@H]2CC[C@H]3[C@@H]4CC=C5C[C@@H](N(C)C)CC[C@]5(C)[C@H]4CC[C@]23CN1C,-5.76% (inactive),
CC(C)=CCOc1ccc(/C=C/C(=O)c2ccc(OCC=C(C)C)cc2OCC(=O)O)cc1,-3.35% (inactive),
CC(C)(C)NC(=O)[C@@H]1C[C@@H]2CCCC[C@@H]2CN1C[C@@H](O)[C@H](Cc1ccccc1)NC(=O)[C@H](CC(N)=O)NC(=O)c1ccc2ccccc2n1,7.59% (inactive),
C[C@@H]1C[C@H]2[C@@H]3CCC4=CC(=O)C=C[C@]4(C)[C@@]3(Cl)[C@@H](O)C[C@]2(C)[C@@]1(OC(=O)c1ccco1)C(=O)CCl,,2 µM (active)
Cc1c(C)c2c(c(C)c1OC(=O)CCC(=O)O)CC[C@@](C)(CCC[C@H](C)CCC[C@H](C)CCCC(C)C)O2,-1.35% (inactive),
O=c1[nH]cnc2nc[nH]c12,-3.71% (inactive),
COc1c(C)c2c(c(O)c1C/C=C(\C)CCC(=O)O)C(=O)OC2,-5.38% (inactive),
O=c1c(-c2ccccc2)c1-c1ccccc1,-15.6% (inactive),
CCOC(=O)/C=C(C)/C=C/C=C(C)/C=C/c1c(C)cc(OC)c(C)c1C,-4.32% (inactive),
CCCC1O[C@@H]2C[C@H]3[C@@H]4CCC5=CC(=O)C=C[C@]5(C)[C@H]4[C@@H](O)C[C@]3(C)[C@]2(C(=O)CO)O1 (stereo not given in full),,12.6 µM (active)
CSc1ccc2c(c1)C(N1CCN(C)CC1)Cc1ccccc1S2 (stereo not given),-6.14% (inactive),
O=C1Cc2cc(CCN3CCN(c4nsc5ccccc45)CC3)c(Cl)cc2N1,-10.8% (inactive),
COc1cc(/C=C/C(=O)O[C@H]2CC[C@]34C[C@]35CC[C@]3(C)[C@@H]([C@H](C)CCC=C(C)C)CC[C@@]3(C)[C@@H]5CC[C@H]4C2(C)C)ccc1O,-10.7% (inactive),
CN1CCN(CCC(=O)N2c3ccccc3Sc3ccc(C(F)(F)F)cc32)CC1,-0.926% (inactive),
Cc1ccc(O)c2ncccc12,-0.8% (inactive),
O=C(OC[C@H]1O[C@@H](OC(=O)c2cc(O)c(O)c(OC(=O)c3cc(O)c(O)c(O)c3)c2)[C@H](OC(=O)c2cc(O)c(O)c(OC(=O)c3cc(O)c(O)c(O)c3)c2)[C@@H](OC(=O)c2cc(O)c(O)c(OC(=O)c3cc(O)c(O)c(O)c3)c2)[C@@H]1OC(=O)c1cc(O)c(O)c(OC(=O)c2cc(O)c(O)c(O)c2)c1)c1cc(O)c(O)c(OC(=O)c2cc(O)c(O)c(O)c2)c1,-10.1% (inactive),

Compound,max activation,Potency
CCCCCCCCOc1ccccc1C(=O)Nc1ccc(C(=O)OCC[N+](C)(CC)CC)cc1,0.409% (inactive),
CC[C@H](c1ccc(O)cc1)[C@@H](CC)c1ccc(O)cc1,-4.59% (inactive),
CCCCCCCCCCCCCCCC[N+](C)(C)CCN(Cc1ccc(OC)cc1)c1ncccn1,-2.3% (inactive),
COc1ccc(-c2ccc3cc(C(=O)O)ccc3c2)cc1C12CC3CC(CC(C3)C1)C2,-8.07% (inactive),
CN(C)[C@@H]1C(=O)C(C(N)=O)=C(O)[C@@]2(O)C(=O)C3=C(O)c4c(O)ccc(Cl)c4[C@@H](O)[C@H]3C[C@@H]12,-0.517% (inactive),
Cc1cc(C2CCCCC2)n(O)c(=O)c1,-2.39% (inactive),
CCOC(=O)O[C@]1(C(=O)OCCl)CC[C@H]2[C@@H]3CCC4=CC(=O)C=C[C@]4(C)[C@H]3[C@@H](O)C[C@@]21C,-1.8% (inactive),
Clc1ccccc1C(c1ccccc1)(c1ccccc1)n1ccnc1,,3.98 µM (active)
NC(=O)CC[C@@H]1NC(=O)[C@H](Cc2ccccc2)NC(=O)[C@H](Cc2ccc(O)cc2)NC(=O)CCSSC[C@@H](C(=O)N2CCC[C@H]2C(=O)N[C@@H](CCCN=C(N)N)C(=O)NCC(N)=O)NC(=O)[C@H](CC(N)=O)NC1=O,-2.21% (inactive),
O=C(Nc1cccc(C(F)(F)F)c1)c1cc(Br)cc(Br)c1O,-18.6% (inactive),
O=C(N/N=C/c1ccccc1O)c1ccncc1,-3.33% (inactive),
[O-][n+]1ccccc1SSc1cccc[n+]1[O-],-9.36% (inactive),
Cc1c(C)c2c(c(C)c1O)CCC(C)(COc1ccc(CC3SC(=O)NC3=O)cc1)O2 (stereo not given),-5.73% (inactive),
O=C(Oc1cccc2cccnc12)c1ccccc1,-3.5% (inactive),
N/C(=N\N=C\c1ccc(Cl)cc1)N/N=C/c1ccc(Cl)cc1,-3.26% (inactive),
CC(=O)SC[C@@H](Cc1ccccc1)C(=O)NCC(=O)OCc1ccccc1,-6.71% (inactive),
CCc1oc2ccccc2c1C(=O)c1cc(Br)c(O)c(Br)c1,-3.61% (inactive),
CCCCCCC[N+](CC)(CC)CCCCc1ccc(Cl)cc1,-3.24% (inactive),
CC(=O)N1CCN(c2ccc(OC[C@H]3CO[C@](Cn4ccnc4)(c4ccc(Cl)cc4Cl)O3)cc2)CC1,-4.95% (inactive),
COc1ccc(CN2CCN(C(c3ccc(F)cc3)c3ccc(F)cc3)CC2)c(OC)c1OC,-8.37% (inactive),
